Test results: the supplement of paper PMC6555819

The sequences below were run on VDR:RXRa (NR concentration 270 nM, RXRa partner concentration 90 nM) (assay: PBM binding z-score (relative to random genomic background probes); higher = stronger binding; sequences stand for … in GC…GCGATTGACAGCGTAGAATGAAGG).
Experimental: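 Protein-binding microarray (Agilent 4x180K custom design, double-stranded 60-nt probes: 5' GC cap, 34-nt variable region, 24-nt constant primer region; full probe sequence given). Purified or IVT nuclear receptor:RXRα heterodimers (3:1 NR:RXRα, mostly 270:90 nM) or homodimers were incubated for 1 h in PBS with 2% milk and no ligand, then detected with Alexa488 antibodies. Fluorescence from o1-orientation probes (~5 replicates averaged) was converted to z-scores against 500 random hg19 background probes. Variable regions are seed direct-repeat (DR0–DR5) sites, all their single-nucleotide variants and half-site ablations.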

| Sequence | PBM binding z-score |
| --- | --- |
| TCTTTTAGATCAAAGGTTAAGAAAGCCGAAGCCT | 1.51 |
| GCAGACAGGTGAAACGCAGGTAACACAGGGTGGC | -0.439 |
| CCTACTGGGCCAAAAAGGTCATTGAAGCCGATAA | 4.54 |
| GCTGCTAGGTCAACTGATGGTCCGCTAAAGCTCG | 1.31 |
| CTACCAAGGTGAACAAGGTCGCTGATTACTATTC | 5.5 |
| TGTCAAAGTTCAAAGGTAACGTACGTATCCACAC | 5.05 |
| TCTTGTAGAGCAAAGGTTAAGAAAGCCGAAGCCT | 0.679 |
| CCGACTGGGGCAGAAAGGTTACCATCCCATCCGG | 0.789 |
| AGAACGAGGGTAATGAGTTGATAGCACGGGTGGC | 3.47 |
| CCTAGCAGGCCAATGTGGGTCACTCAAGGCTTGA | 1.02 |
| AGAACGAGGGCTATGAGTTGATAGCACGGGTGGC | 0.114 |
| ATCGAAAGGTCGTGAGGTGCGTATACAGAAAGGC | 6.03 |
| ATCTCTAGGTAAAGTTCAGTGTAAGATCGATAGA | 2.12 |
| CCTACTTGGCCAAGGTCATTGATCAGTCAAAGCA | 3.78 |
| ACTACCAGGCCAAGTTTGGGTCACTCAAACAAAG | 1.08 |
| TGTCAAAGTTCATAGGTAACGTAAGTATCCACAC | 4.67 |
| ATCGAAAGCTCGTGAGGTGAGTATACAGAAAGGC | -0.256 |
| CGAACTAGGTCAGAACAGGAGAGTGAAGGATGAT | 0.035 |
| GCGACTGGGACAAAGCAGGTTACCATAAGGTTGG | -0.0797 |
| GATACAGGGTCAAGGCCCGAGTACGCGTATTGAT | 4.28 |

| Sequence | PBM binding z-score |
| --- | --- |
| CCTATTAGTTGACCATAAGGGCAACCGCAGCTCG | 0.982 |
| CCGAGTAGGTTATGGGGCATACAGGCAACGGTGA | 0.117 |
| CGAACTAGGTCATCAAGGACAGTGAATACATTGA | 5.54 |
| CTACTAAGGTGAACAAGGTCGTTGATTACTATTC | 6.38 |
| ACCGACAGGTGATGAAGGTAACTCAGGCTATCAT | -0.148 |
| CTCGAAAGGTCGTGCTCCGGTGAGTATACCAAAC | 3.48 |
| GCTGACGGGTCAAAGGTTATAGCATGAATAGAAT | 5.27 |
| GCTATCAGGCCATTTGGGTCACTCAATGACGGGC | 1.38 |
| CGAACTAGGTCATCCAGGACACTGAATACATTGA | 5.27 |
| GTACCAAGGTGAATAGGTCGTTAATGAGTAGGCG | 0.93 |
| TCTAGTTGGTCACGCAGGTCACACACGACGGGTA | 4.01 |
| TCACACAGGTGAAGGTAACTCAGGTACGCAGTCG | 0.751 |
| TCCTGTAGATCAACAGGAGGTTAAGAAAGATCGA | 0.266 |
| TAGCCTAGGTCATGGGCCAGTACACCACGCGAAC | 2.38 |
| GGAACGAGGGCATTCGAGTTGATCGCATGGCGAT | 3.61 |
| CGGCCAAGGTCAAGGTCAGTGAAAGAGACTCGAA | 4.68 |
| ATATGTAGATTACATCCGGGTCATTCAGGCTATG | 3.34 |
| CCTACTGGGCTATCAGGTCATTGATATCAACGTT | 1.36 |
| AGTCAATGTTCAGGACGAGGTAACGTAAAGCACG | 0.00608 |
| TCAAATAGGTAAAAGGTGAAAGTCGGTGTGGTAA | 1.79 |
